# TGFb inhibitor = qHTS for Inhibitors of TGF-b. HepG2 CAGA-GFP TGF-b/SMAD3 reporter, GFP fluorescence, 18 h; TGF-beta stimulated, 500 pg/mL final. Potency, µM (series often up to 46.1 µM), inactives show at the highest dose activity, negative = inhibition, hits mostly inhibitors. 410,000 compounds, 1.2% hits. AID 588855, 2011; also: potency is read from the fitted curve at half-maximal effect; % is scaled to controls: 0 for no effect and ±100 for the full control effect; nearly all actives have a fitted effect of over 65% in size
#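 TGF-beta reporter screen: HEPG2 CAGA-GFP, 1% FBS, 500 pg/mL TGF-beta final, 18 h; per-cell GFP summed per well; curves fitted and categorized by class.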
# DT40 TDP1 CPT = qHTS for Inhibitors of human tyrosyl-DNA phosphodiesterase 1 (TDP1): qHTS in cells in presence of CPT; AID 686979, 2013; 420,000 compounds, 12% hits; chicken DT40 Tdp1-/-;hTDP1 cells + 20 nM CPT, ATP luminescence, 48 h; Potency, µM (series often up to 46.2 µM), inactives show at the highest dose activity change, negative = growth inhibition, hits mostly inhibitors; also: potency is read from the fitted curve at half-maximal effect; % is scaled to controls: 0 for no effect and ±100 for the full control effect; nearly all actives have a fitted effect of over 55% in size
#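 Chicken DT40 Tdp1-/- cells complemented with human TDP1, 400 cells/well, exposed to compounds plus 20 nM camptothecin for at least 48 h at 37 C; viability read as ATP content by CellTiter-Glo luminescence.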
# TDP1 block = qHTS Assay for Inhibitors of Tyrosyl-DNA Phosphodiesterase (TDP1). 350,000 compounds, 0.28% hits. Tyrosyl-DNA phosphodiesterase 1 (Homo sapiens), Q9NUW8. Potency, µM (doses to about 130 µM), for the others: top-dose activity change, negative = inhibition, usual class: inhibitors. recombinant TDP1, AlphaScreen DNA substrate cleavage; also: potency is read from the fitted curve at half-maximal effect; % is scaled to controls: 0 for no effect and ±100 for the full control effect; nearly all actives have a fitted effect of over 40% in size
# Target sequence (Q9NUW8 whole entry, looked up): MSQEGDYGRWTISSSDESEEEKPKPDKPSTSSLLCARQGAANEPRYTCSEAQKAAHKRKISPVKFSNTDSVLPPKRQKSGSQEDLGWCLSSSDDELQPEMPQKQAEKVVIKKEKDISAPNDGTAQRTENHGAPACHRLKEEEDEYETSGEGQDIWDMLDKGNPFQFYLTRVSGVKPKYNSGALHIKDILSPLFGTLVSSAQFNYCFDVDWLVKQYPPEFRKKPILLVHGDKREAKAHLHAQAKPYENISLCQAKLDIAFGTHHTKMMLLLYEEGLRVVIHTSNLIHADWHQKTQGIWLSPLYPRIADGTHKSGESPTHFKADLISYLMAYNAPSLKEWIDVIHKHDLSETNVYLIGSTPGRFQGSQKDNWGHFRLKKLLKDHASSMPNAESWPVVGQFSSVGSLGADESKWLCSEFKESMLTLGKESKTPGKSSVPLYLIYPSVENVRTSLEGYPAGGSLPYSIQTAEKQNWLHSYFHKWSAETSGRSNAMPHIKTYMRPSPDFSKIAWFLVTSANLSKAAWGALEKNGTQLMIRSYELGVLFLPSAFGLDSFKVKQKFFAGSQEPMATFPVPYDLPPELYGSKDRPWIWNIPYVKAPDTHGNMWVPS
#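 AlphaScreen read-out: signal falls as enzyme removes the 3' tyrosine-FITC from a 5'-biotinylated DNA oligo (15 nM, 5 min, RT). Enzyme was E. coli-made recombinant Tdp1 at 1 nM, exposed to compound for 15 min beforehand; beads 10 ug/ml, 10 min.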
# TDP1 cell noCPT = qHTS for Inhibitors of human tyrosyl-DNA phosphodiesterase 1 (TDP1): qHTS in cells in absence of CPT; DT40 Tdp1-/- hTDP1 cells, no CPT, ATP luminescence, 48 h; Potency, µM (doses to about 46.2 µM), without a hit: top-dose activity change, negative = growth inhibition, most hits filed as inhibitors; 420,000 compounds, 15% hits; also: potency is read from the fitted curve at half-maximal effect; % is scaled to controls: 0 for no effect and ±100 for the full control effect; nearly all actives have a fitted effect of over 55% in size
#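 Growth kinetics read by CellTiter-Glo luminescence after ≥48 hr at 37 °C. Cells: DT40 Tdp1-/- stably carrying human TDP1, 400 per well, compound exposure in the absence of CPT (DMSO vehicle).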
# HepG2 tox = qHTS for Inhibitors of TGF-b: Cytotox Counterscreen. AID 588856, 2011. 410,000 compounds, 0.76% hits. HepG2 CAGA-GFP viability, ATP luminescence, 18 h. Potency, µM (doses to about 46.1 µM), for inactives: top-dose activity change, negative = cytotoxicity, hits mostly cytotoxic; also: potency is read from the fitted curve at half-maximal effect
#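 HepG2 CAGA-GFP cells (1000/well, DMEM with 1% FBS) received compound, then TGF-beta at 500 pg/mL final, and were incubated 18 hours at 37 degrees C. Viability was read by CellTiter-Glo luminescence. Media-only wells were set as complete cell-killing and DMSO as no toxicity.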
# IL1B secr inh = qHTS for Inhibitors of Inflammasome Signaling: IL-1-beta AlphaLISA Primary Screen; THP-1 LPS/ATP IL-1B secretion, AlphaLISA, 16 h; stronger effect = lower value; activity change, % at 57.5 µM; 360,000 compounds, 4.7% hits; in the data active = activity change below about -50%; inconclusive = mostly about -30% to -49%; also: % is scaled to controls: 0 for no effect and ±100 for the full control effect
#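 THP-1 cells pretreated 1 hr with compounds (up to 57.5 uM final), then stimulated with LPS (250 ng/mL final) plus ATP (1.25 mM final); secreted IL-1B measured by AlphaLISA after 16 hr, decreased signal indicating inhibition.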
# Numbers without * were called inactive; ? = inconclusive; . = no result shown; [ ] = remark or other dose. A selection: hits, their analogues and other compounds. The true share with any hit is near 18%. Unless noted, calls follow the shape of the dose curve; as a rule, active = well fitted curve in the direction sought with a large enough effect; inconclusive = small, poorly fitted or top-dose-only effect, or another doubt; inactive = no such curve, though single readings can be large; an effect the other way counts as inactive or inconclusive.
SMILES,TGFb inhibitor,DT40 TDP1 CPT,TDP1 block,TDP1 cell noCPT,HepG2 tox,IL1B secr inh
Cc1ccc2scc(N3CCN(C)CC3)c(=O)c2c1,-2%,-20%,3%,-15%,14%,.
COc1ccc(OC)c(N2C(=O)NC(=O)/C(=C\c3ccc([N+](=O)[O-])s3)C2=O)c1,?,16µM*,-2%,?,0%,?
Fc1ccc(CN2CCN(c3ccc(Cl)cc3)CC2)cc1,?,-28%,6%,?,-30%,13
COc1ccc(Cl)cc1C(=O)C1CCCN(CCO)C1 (stereo unspecified),-1%,-11%,.,-10%,-20%,17
CON(C)C(=O)Nc1ccc(Br)cc1,.,.,23%,.,.,.
Clc1ccc(C(Cn2ccnc2)OCc2csc3c(Cl)cccc23)c(Cl)c1 (stereo unspecified),?,23µM*,.,13µM*,-99%,-78*
COc1cccc(NC(=O)c2ccc3c(=O)n4nc(Nc5ccccc5OC)sc4nc3c2)c1,-5%,5.8µM*,-8%,4.6µM*,-10%,.
c1ccc(CCc2ccc3n2Cc2cnnn2-c2ccccc2-3)cc1,?,6.5µM*,.,?,-13%,-58*
CCOC(=O)[C@]12Cc3cc4ccccc4cc3[C@H]1N(Cc1ccccc1)C(=O)c1cc(OC)ccc12,.,8.2µM*,.,6.5µM*,.,-109*
CC(=O)c1ccc(Oc2nc(C)nc3c2oc2ccccc23)cc1,?,?,0%,?,-24%,.
Cc1ccccc1-n1c(CF)nc2ccc(N)cc2c1=O,.,-28%,.,-23%,.,.
CC(C)(O)C1C2OC(=O)C1[C@]1(O)CC3O[C@@]34C(=O)OC2[C@@]14C (stereo partly specified),.,9%,10%[56.1 µM],15%,.,.
CC1(C)CC[C@]2(C)CC[C@]3(C)C4C[C@@H]5OO[C@@]6(O5)C(CCCC6(C)C)[C@]4(C)CC[C@@]3(C)C2C1 (stereo partly specified),-7%,8.2µM*,.,5.2µM*,-16%,5
CCOC(=O)c1ncn2c1[C@H]1CCCN1C(=O)c1cc(OC)ccc1-2,.,?,2%,?,.,.
CCC(=NCc1ccco1)c1c(O)n(C)c(=O)n(C)c1=O,39%,?,.,?,75%,24
CC(=O)Nc1cc(-c2cccc(C(=O)N(C)C)c2)cn2c(-c3cccc(C(F)(F)F)c3)cnc12,0%,18µM*,.,16µM*,-20%,-20
CCN[C@H](C)Cc1cccc(C(F)(F)F)c1,.,3%[92.5 µM],.,4%[92.5 µM],.,.
Cc1ccc(NC(=O)c2cnc3sc(N4CCOCC4)nn3c2=O)cc1N(C)C,-8%,15µM*,-3%,21µM*,7%,.
CCOC(=O)[C@]12Cc3cc(OC)ccc3[C@H]1N(CCC(=O)OC)C(=O)c1cc(OC)ccc12,.,?,.,15µM*,.,-54*
COc1ccccc1-c1nn2c(=O)cc(CN3CCN(C(=O)COc4ccccc4Cl)CC3)nc2s1,?,?,3%,21µM*,0%,.
O=C(O)Cn1cc(/C=C2\C(=O)NC(=O)N(Cc3ccco3)C2=O)c2ccccc21,3%,0.73µM*,.,?,6%,5
COC(=O)C1=Nc2ccccc2/C1=C\c1c(O)n(-c2cc(OC)ccc2OC)c(=O)[nH]c1=O,2%,-10%,?,-14%,9%,-26
N/C(=N\N=C/c1ccc(-c2ccc(O)c(C(=O)O)c2)o1)N[N+](=O)[O-],-11%,?,2.8µM*,-23%,-2%,35
O=C1CC2OCC=C3CN4CC[C@]56c7ccccc7N1C5C2[C@H]3C[C@H]46 (stereo partly specified),.,.,12%,.,.,.
Cc1ccc(O)cc1C,.,.,5%,.,.,.
SMILES,TGFb inhibitor,DT40 TDP1 CPT,TDP1 block,TDP1 cell noCPT,HepG2 tox,IL1B secr inh
C[C@H]1CCCC=CC2C[C@H](O)C[C@@H]2[C@H](O)C=CC(=O)O1 (stereo partly specified),0.13µM*,0.028µM*,.,0.15µM*,-43%,.
CC1=C2C3OC(=O)[C@H](C)[C@H]3CC[C@@]2(C)C=CC1=O (stereo partly specified),.,1%,8%,-16%,.,.
[O]=[Sb]([OH])([OH])[c]1ccccc1,-1%,3%,?,-6%,4%,.
CCOC(=O)[C@]12Cc3cc(Cl)ccc3[C@H]1N(C)C(=O)c1ccccc12,.,?,.,?,.,-62*
C[C@]12C=CC(=O)C=C1CC[C@@H]1[C@@H]2CC[C@]2(C)OC(=O)CC[C@@H]12,.,-19%,.,-9%,.,.
CCN1C[C@]2(C)CC[C@H](O)[C@@]34C5C[C@@H]6[C@@H](OC)C[C@@](O)(C5[C@H]6O)[C@@H](CC23)[C@@H]14 (stereo partly specified),.,6%,4%,3%,.,.
Cc1ccc(NC(=O)NCc2ccc3c(c2)CCN3C(=O)c2ccccc2)c(Cl)c1,?,?,4%,23µM*,-13%,.
COC(=O)C1=C(c2ccccc2OCc2ccccc2)C[C@@H]2CC[C@H]1N2C(=O)NC1CCN(Cc2ccccc2)CC1,?,?,4%,23µM*,-10%,-65*
CN1CCC2(CC1)CCN(C(=O)c1ccco1)CC2,.,15%,.,-1%,.,.
O=C(CF)NC(NC(=S)Nc1cccc([N+](=O)[O-])c1)C(Cl)(Cl)Cl (stereo unspecified),-6%,21µM*,5%,?,-20%,-19

# From PubChem BioAssay
